Screening results (PubChem)
Compounds with a hit are over-represented: about 14% of the library has one in this group of screens.
Sm TGR block = qHTS Assay for the Inhibitors of Schistosoma Mansoni Peroxiredoxins. Schistosoma mansoni thioredoxin glutathione reductase (TGR), Q962Y6. purified TGR, DTNB reduction, TNB absorbance 405 nm. Potency, µM (top dose mostly 114 µM), hits mostly inhibitors. 3% of 360,000 active. AID 485364, 2010; also: nearly all actives have a fitted effect of over 60% in size
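Kinetic colorimetric format: TGR-catalysed, NADPH-driven DTNB reduction monitored via TNB absorbance. Enzyme dispensed at 20 nM; compound exposure 15 min at room temperature before reaction start.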
FBPA Giardia inh = qHTS Assay for Inhibitors of Fructose-1,6-bisphosphate Aldolase from Giardia Lamblia. A8B2U2. 0.71% of 290,000 active. purified Giardia FBPA. Potency, µM (titrated, usually from 59.6 µM), actives largely listed as inhibitors; also: nearly all actives have a fitted effect of over 55% in size
Target sequence (A8B2U2 whole entry, looked up): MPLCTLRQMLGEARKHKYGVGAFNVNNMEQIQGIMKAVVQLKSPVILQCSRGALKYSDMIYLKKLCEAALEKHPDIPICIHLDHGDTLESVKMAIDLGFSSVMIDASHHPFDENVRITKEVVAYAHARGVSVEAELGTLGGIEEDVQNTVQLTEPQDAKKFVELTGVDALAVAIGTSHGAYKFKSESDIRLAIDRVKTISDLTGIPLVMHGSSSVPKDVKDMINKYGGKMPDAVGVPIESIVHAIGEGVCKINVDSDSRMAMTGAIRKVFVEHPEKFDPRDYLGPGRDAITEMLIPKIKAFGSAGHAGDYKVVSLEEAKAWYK
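Giardia FBPA (40 nM reagent) was preincubated 10 min at RT with compound (up to 57.5 uM final), then substrate plus GAPDH/TPI/NAD/arsenate coupling system with diaphorase/resazurin was added; resorufin fluorescence (525/598 nm) was read after 20 min.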
Pf growth 96h = Primary qHTS for delayed death inhibitors of the malarial parasite plastid, 96 hour incubation; Potency, µM (doses to about 28.7 µM), hits mostly inhibitors; 6.9% of 320,000 active; AID 504834, 2011; P. falciparum luciferase reporter growth, 96 h
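Two-generation exposure (96 h) targets delayed-death phenotype. Reporter parasites carrying integrated firefly luciferase, in red cells at 2% hematocrit and 0.05% parasitemia final, kept at 37 C, 5% CO2; luminescence loss indicates inhibition.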
HCMV antiviral = qHTS Assay for inhibitors of the human cytomegalovirus (HCMV) | HFF cells, HCMV-luciferase reporter, 72 h; active compounds read low | activity change, negative = inhibition, % at 57.5 µM | 4.5% of 410,000 active | AID 1259415, 2018; in the data active = activity change below about -60%; inconclusive = no clear call, values can overlap the other calls; inactive = above about -39%
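Screen run at 2 compound doses on HFFs infected with reporter HCMV, MOI 1 PFU/cell. Luciferase activity from cell lysates at 72 h post infection gave inhibition relative to buffer-only and Salinomycin wells.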
Pf growth 48h = Primary qHTS for delayed death inhibitors of the malarial parasite plastid, 48 hour incubation. P. falciparum luciferase growth in erythrocytes, 48 h. Potency, µM (top dose mostly 28.7 µM), usual class: inhibitors. 5.9% of 310,000 active. AID 504832, 2011
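Here the parasites carry a stable luciferase gene and grow inside erythrocytes in Albumax-based RPMI medium with compound for one erythrocytic cycle. Activity is scored as loss of luminescent signal.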
A number is an active result; [ ] = dose if it differs, or a comment. Unless noted, calls follow the shape of the dose curve; as a rule, active = well fitted curve in the direction sought with a large enough effect; inconclusive = small, poorly fitted or top-dose-only effect, or another doubt; inactive = no such curve, though single readings can be large; an effect the other way counts as inactive or inconclusive.

For CCC(=O)Nc1nc(C)c(-c2csc(Nc3cccc(C(=O)O)c3)n2)s1 the results were Sm TGR block inactive, FBPA Giardia inh inconclusive, Pf growth 96h inconclusive, HCMV antiviral inactive and Pf growth 48h inactive.
Screening COc1ccccc1-c1cc(C(=O)N/N=C/c2ccc(C)o2)c2ccccc2n1 returned Sm TGR block inactive, FBPA Giardia inh inactive, Pf growth 96h inconclusive, HCMV antiviral inactive and Pf growth 48h inconclusive.
N=c1c(C(=O)NCC2CCCO2)cc2c(=O)n3ccccc3nc2n1Cc1ccccc1Cl (centres undefined) was read as Sm TGR block inactive, Pf growth 96h inconclusive, HCMV antiviral -101.4 and Pf growth 48h inconclusive.
`COc1ccc(C(=O)N[C@H]2CC[C@@]34CCCN3C(=O)CCC[C@H]4[C@H]2Cc2ccccc2)cc1` gave HCMV antiviral inactive.
For CCOC(=O)c1c(C)[nH]c(C)c1S(=O)(=O)NCCc1ccco1 the results were Sm TGR block inactive, FBPA Giardia inh inactive, Pf growth 96h inactive, HCMV antiviral inactive and Pf growth 48h inactive.
Screening Oc1ccccc1C1CC(c2cccs2)=NC(c2cccc(Br)c2)N1 (centres undefined) returned Sm TGR block inactive, FBPA Giardia inh inactive, Pf growth 96h 2.62µM, HCMV antiviral inactive and Pf growth 48h inconclusive.
COC(=O)CSc1ncnc2c1cnn2Cc1ccccc1 was read as Sm TGR block inconclusive, FBPA Giardia inh inactive, Pf growth 96h inactive, HCMV antiviral inactive and Pf growth 48h inactive.
COCCN1C(=O)/C(=C/c2ccc(Oc3ccc([N+](=O)[O-])cn3)c(OC)c2)SC1=Nc1ccccc1 was read as Sm TGR block inactive, FBPA Giardia inh inactive, Pf growth 96h 1.5µM, HCMV antiviral inconclusive and Pf growth 48h inactive.
Screening CCCCc1ccc(Nc2nc(CCC)cc(=O)[nH]2)cc1 returned Sm TGR block inactive, FBPA Giardia inh inactive, HCMV antiviral inactive and Pf growth 48h 10.4µM.
For Cc1ccc(C)n1-c1sccc1C(=O)O the results were Sm TGR block 39.8µM, FBPA Giardia inh inactive and Pf growth 96h inactive.
For O=C(COc1ccc(Cl)cc1)NN=C1CCCCCCC1 the results were Sm TGR block inactive, FBPA Giardia inh inactive, Pf growth 96h inactive, HCMV antiviral inactive and Pf growth 48h inactive.
`Cc1[nH]c2ccccc2c1C(c1ccncc1)N1CCN(c2ccc(F)cc2)CC1` (centres undefined) gave Sm TGR block 8.9µM, FBPA Giardia inh inactive, Pf growth 96h inactive, HCMV antiviral inactive and Pf growth 48h inconclusive.
`CN1C2=C(C#N)C(c3ccccc3)(C(F)(F)F)NC(=O)N2c2ccccc21` (centres undefined) gave Sm TGR block inactive, FBPA Giardia inh inactive, Pf growth 96h 7.38µM and HCMV antiviral inactive.
For O=C(NNc1nc(-c2ccccc2)cs1)c1ccco1 the results were Sm TGR block inactive, FBPA Giardia inh inactive, Pf growth 96h 1.5µM, HCMV antiviral inactive and Pf growth 48h 12µM.
COc1ccc(OC)c(-c2cc(C(=O)Nc3c(C)nn(Cc4ccccc4Cl)c3C)no2)c1 was read as Sm TGR block inactive, FBPA Giardia inh inactive, Pf growth 96h inactive, HCMV antiviral inactive and Pf growth 48h 13µM.
`CC(c1ccccc1)n1cncc1C(=O)O` (centres undefined) gave Sm TGR block inactive, FBPA Giardia inh inactive, Pf growth 96h 1.5µM, HCMV antiviral inactive and Pf growth 48h inactive.
For COC(=O)C1(C(=O)OC)CC2=CCC3C(=O)N(c4ccccc4)C(=O)C3C2Cc2ccccc2[C@@H]1C[N+](=O)[O-] (some centres undefined) the results were FBPA Giardia inh inactive.
COC(=O)C1=C(C)Nc2nc3ccccc3n2C1c1cc(OC)c(OC)c(OC)c1 (centres undefined) was read as Sm TGR block inactive, FBPA Giardia inh inactive, Pf growth 96h inconclusive, HCMV antiviral inactive and Pf growth 48h 1.9µM.
`COCC(=O)Nc1c(I)c(C(=O)NC[C@@H](O)CO)c(I)c(C(=O)N(C)C[C@@H](O)CO)c1I` gave FBPA Giardia inh inactive, Pf growth 96h inactive and Pf growth 48h inactive.
O=C(Cc1c(C(=O)O)[nH]c2ccccc12)Nc1ccc2c(c1)OCO2 was read as Sm TGR block inactive, FBPA Giardia inh inactive, Pf growth 96h 13.1µM, HCMV antiviral inactive and Pf growth 48h inconclusive.
For COc1ccc(-c2nc3c(-c4ccccc4)cnn3cc2C)cc1F the results were Sm TGR block inactive, FBPA Giardia inh inactive, Pf growth 96h inconclusive, HCMV antiviral inactive and Pf growth 48h inconclusive.
Screening CN1OC(C)(CC(=O)N2CCc3ccccc3C2)N=C1c1ccco1 (centres undefined) returned HCMV antiviral inactive.
`C=CCSc1ncc(CO)n1Cc1ccccc1` gave Sm TGR block inactive, FBPA Giardia inh inactive, Pf growth 96h inactive, HCMV antiviral inconclusive and Pf growth 48h inactive.
Screening COC(=O)c1ccc(=O)c2nc3/c(=C/O)c(O)cc(=O)c3[nH]c12 returned Sm TGR block 50µM, FBPA Giardia inh inactive, Pf growth 96h inconclusive and Pf growth 48h inconclusive.
`CCCCCCCCCCC[N+](C)(C)CC/C=C1/c2ccccc2Sc2ccc(Cl)cc21` gave Sm TGR block 1.8µM, FBPA Giardia inh inactive and Pf growth 96h inconclusive.
O=C(Nc1cccs1)Nc1c(F)c(F)c(F)c(F)c1F was read as Sm TGR block inactive, FBPA Giardia inh inactive, Pf growth 96h inactive, HCMV antiviral -61 and Pf growth 48h inconclusive.
`COc1ccc(N2C(=O)CC(N(CCc3ccc(OC)c(OC)c3)C(=S)Nc3ccccc3)C2=O)cc1` (centres undefined) gave Sm TGR block inactive, FBPA Giardia inh inactive, Pf growth 96h inconclusive, HCMV antiviral inactive and Pf growth 48h 4.7µM.
COc1ccc(CN(Cc2cc3cc4c(cc3[nH]c2=O)OCO4)C(=O)NC2CCCCC2)cc1 was read as Sm TGR block inactive, FBPA Giardia inh inactive, Pf growth 96h inactive, HCMV antiviral inactive and Pf growth 48h 4.65µM.
Screening O=C(O)C1CCCN1 (centres undefined) returned FBPA Giardia inh inactive.
`COc1ccc(OC(=O)N2CCOCC2)cc1` gave Sm TGR block inactive, FBPA Giardia inh inactive, Pf growth 96h inactive, HCMV antiviral inactive and Pf growth 48h inactive.
`CS(=O)(=O)Nc1ccccc1C(=O)NCCSc1ccccc1` gave Sm TGR block inactive, FBPA Giardia inh inactive, Pf growth 96h inconclusive, HCMV antiviral inactive and Pf growth 48h inactive.
Screening COCCCNC(=O)CNC(=S)N(Cc1ccccc1)Cc1cccnc1 returned Sm TGR block inactive, FBPA Giardia inh inactive, Pf growth 96h 10µM, HCMV antiviral inactive and Pf growth 48h inactive.
`CC1=Nc2ccccc2/C1=C\c1nc(-c2ccccc2)oc1O` gave Sm TGR block inconclusive, FBPA Giardia inh inactive, Pf growth 96h inactive and HCMV antiviral inactive.
Screening COc1cc(CNC(=O)c2cc(-c3cc(Cl)ccc3C)n[nH]2)cc(OC)c1 returned HCMV antiviral inactive.
